# Experimental data taken from paper PMC7862700, “An all-to-all approach to the identification of sequence-specific readers for epigenetic DNA modifications on cytosine”.
# Key:
# Test in all cases: DAPPL (digital affinity profiling via proximity ligation, sequencing); 10 mM Tris-HCl pH 7.5, 50 mM NaCl, 1 mM DTT, 4% glycerol, room temperature, 30 min; GST-TFs on glutathione beads, 16-mer random dsDNA library, 0.1% formaldehyde crosslink after washing; high values mean tight binding
# FEV = molecular target: T1, FEV (Homo sapiens, UniProt Q99581 1-238); conditions: protein: recombinant; tags: N-terminal GST; dsDNA, one strand shown
# T1 sequence: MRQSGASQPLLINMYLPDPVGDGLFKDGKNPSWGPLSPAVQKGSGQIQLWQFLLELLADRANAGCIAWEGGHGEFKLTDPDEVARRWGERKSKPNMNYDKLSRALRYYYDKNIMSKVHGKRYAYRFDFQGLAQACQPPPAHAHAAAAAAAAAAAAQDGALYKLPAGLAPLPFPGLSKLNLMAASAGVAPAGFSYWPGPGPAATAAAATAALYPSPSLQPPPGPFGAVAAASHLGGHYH
# Procedure, shortened: (§1)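 Beads coated with glutathione captured GST-fused human transcription factors that had been expressed in yeast, and the factors were then given DNA barcodes and pooled with a tag-only sample. The pools were incubated with 200 nmole of a random double-stranded 16-mer DNA library in Tris/NaCl/DTT/glycerol buffer for 30 min at room temperature, washed, crosslinked with 0.1% formaldehyde and proximity-ligated with BsaI/T4 ligase at 37 °C for 1 h. PCR amplification and Illumina NextSeq500 sequencing came last. Binding signal is each hexamer's read frequency for a factor divided by its frequency for the tag-only sample.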
# ETV5 = ETV5 (Homo sapiens, UniProt P41161 1-510); conditions: protein: recombinant; tags: N-terminal GST; dsDNA, one strand shown
# Sequence of ETV5 (P41161 whole entry): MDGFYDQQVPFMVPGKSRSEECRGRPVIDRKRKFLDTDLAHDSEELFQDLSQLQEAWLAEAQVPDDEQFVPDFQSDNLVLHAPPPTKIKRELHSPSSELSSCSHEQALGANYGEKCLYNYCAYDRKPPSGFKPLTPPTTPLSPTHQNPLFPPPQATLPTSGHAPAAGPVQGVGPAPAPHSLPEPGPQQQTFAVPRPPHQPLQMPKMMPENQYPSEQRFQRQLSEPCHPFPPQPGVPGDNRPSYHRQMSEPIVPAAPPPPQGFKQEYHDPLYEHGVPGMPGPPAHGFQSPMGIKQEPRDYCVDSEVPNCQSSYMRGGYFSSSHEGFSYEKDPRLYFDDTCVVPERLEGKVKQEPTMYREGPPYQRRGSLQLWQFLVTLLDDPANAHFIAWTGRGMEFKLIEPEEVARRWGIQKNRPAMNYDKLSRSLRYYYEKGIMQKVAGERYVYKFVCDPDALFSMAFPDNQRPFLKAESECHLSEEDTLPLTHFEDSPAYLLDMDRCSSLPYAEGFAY
# Procedure, shortened: as §1
# HSF1 = HSF1 (Homo sapiens, UniProt Q00613 1-529); conditions: protein: recombinant; tags: N-terminal GST; chain copies: 3; dsDNA, one strand shown
# Sequence of HSF1 (Q00613 whole entry): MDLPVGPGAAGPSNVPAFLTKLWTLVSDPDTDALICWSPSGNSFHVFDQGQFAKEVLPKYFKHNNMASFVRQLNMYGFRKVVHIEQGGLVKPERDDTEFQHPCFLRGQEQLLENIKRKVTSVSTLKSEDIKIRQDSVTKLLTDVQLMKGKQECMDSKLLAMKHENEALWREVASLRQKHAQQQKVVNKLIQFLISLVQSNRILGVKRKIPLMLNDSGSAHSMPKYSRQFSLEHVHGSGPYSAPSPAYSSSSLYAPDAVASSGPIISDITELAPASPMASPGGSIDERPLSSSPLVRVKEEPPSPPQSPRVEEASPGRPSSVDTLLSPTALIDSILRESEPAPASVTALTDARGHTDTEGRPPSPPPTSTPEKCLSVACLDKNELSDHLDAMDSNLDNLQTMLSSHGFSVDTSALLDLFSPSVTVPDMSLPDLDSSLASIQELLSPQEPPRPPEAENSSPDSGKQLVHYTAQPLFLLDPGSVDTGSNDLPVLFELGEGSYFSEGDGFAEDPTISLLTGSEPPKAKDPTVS
# Procedure, shortened: as §1
# SPIC = molecular target: T2, SPIC (Homo sapiens, UniProt Q8N5J4 1-248); conditions: protein: recombinant; tags: N-terminal GST; dsDNA, one strand shown
# T2 sequence: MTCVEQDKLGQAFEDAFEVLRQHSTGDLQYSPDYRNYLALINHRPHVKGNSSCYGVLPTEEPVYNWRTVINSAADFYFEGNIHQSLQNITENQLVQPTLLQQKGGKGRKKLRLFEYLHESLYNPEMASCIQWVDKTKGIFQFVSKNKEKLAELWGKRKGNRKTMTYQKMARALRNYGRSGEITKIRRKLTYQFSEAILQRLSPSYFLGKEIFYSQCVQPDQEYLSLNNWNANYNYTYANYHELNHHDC
# Procedure, shortened: as §1
# ELF4 = ELF4 (Homo sapiens, UniProt Q99607 1-663); conditions: protein: recombinant; tags: N-terminal GST; dsDNA, one strand shown
# Sequence of ELF4 (Q99607 whole entry): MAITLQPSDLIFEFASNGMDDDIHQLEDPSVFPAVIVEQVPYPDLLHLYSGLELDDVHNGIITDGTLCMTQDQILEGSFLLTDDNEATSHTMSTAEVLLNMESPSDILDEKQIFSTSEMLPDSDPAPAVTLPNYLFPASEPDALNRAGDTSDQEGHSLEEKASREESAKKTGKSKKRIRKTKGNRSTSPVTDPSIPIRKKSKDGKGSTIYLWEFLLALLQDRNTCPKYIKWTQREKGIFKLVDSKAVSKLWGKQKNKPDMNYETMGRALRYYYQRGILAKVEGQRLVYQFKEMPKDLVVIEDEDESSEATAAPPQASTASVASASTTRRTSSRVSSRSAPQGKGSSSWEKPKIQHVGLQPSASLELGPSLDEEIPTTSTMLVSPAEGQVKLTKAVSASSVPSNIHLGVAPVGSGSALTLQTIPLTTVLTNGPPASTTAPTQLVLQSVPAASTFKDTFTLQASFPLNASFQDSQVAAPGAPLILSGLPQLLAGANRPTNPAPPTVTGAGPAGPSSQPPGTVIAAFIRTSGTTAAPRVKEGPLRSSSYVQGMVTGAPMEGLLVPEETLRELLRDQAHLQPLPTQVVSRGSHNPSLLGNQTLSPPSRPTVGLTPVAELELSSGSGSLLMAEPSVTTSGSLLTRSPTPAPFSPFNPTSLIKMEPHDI
# Procedure, shortened: as §1
# ELK4 = molecular target: T3, ELK4 (Homo sapiens, UniProt P28324-2 1-405); conditions: protein: recombinant; tags: N-terminal GST; dsDNA, one strand shown
# T3 sequence: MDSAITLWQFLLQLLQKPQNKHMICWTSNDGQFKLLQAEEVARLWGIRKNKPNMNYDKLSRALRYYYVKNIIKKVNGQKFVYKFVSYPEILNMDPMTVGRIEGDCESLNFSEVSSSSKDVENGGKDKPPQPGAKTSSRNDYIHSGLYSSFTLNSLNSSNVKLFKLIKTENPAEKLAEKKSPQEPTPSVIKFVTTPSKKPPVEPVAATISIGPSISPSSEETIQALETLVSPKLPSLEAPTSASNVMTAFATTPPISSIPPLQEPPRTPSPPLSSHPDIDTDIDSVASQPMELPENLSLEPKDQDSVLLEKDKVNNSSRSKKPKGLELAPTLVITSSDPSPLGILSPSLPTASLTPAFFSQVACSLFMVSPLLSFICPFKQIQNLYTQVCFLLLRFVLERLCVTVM
# Procedure, shortened: as §1
# ETV2 = molecular target: T4, ETV2 (Homo sapiens, UniProt O00321 1-342); conditions: protein: recombinant; tags: N-terminal GST; dsDNA, one strand shown
# T4 sequence: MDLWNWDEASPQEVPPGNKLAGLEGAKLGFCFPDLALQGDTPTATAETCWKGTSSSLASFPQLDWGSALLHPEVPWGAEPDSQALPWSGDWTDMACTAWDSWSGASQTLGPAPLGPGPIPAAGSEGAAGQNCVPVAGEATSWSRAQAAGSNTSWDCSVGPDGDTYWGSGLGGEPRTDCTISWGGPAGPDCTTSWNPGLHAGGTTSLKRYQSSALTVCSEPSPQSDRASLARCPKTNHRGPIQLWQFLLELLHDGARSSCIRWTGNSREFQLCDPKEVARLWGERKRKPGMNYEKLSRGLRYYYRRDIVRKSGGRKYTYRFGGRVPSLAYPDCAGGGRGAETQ
# Procedure, shortened: as §1
# ELF3 = molecular target: T5, ELF3 (Homo sapiens, UniProt P78545 1-371); conditions: protein: recombinant; tags: N-terminal GST; dsDNA, one strand shown
# T5 sequence: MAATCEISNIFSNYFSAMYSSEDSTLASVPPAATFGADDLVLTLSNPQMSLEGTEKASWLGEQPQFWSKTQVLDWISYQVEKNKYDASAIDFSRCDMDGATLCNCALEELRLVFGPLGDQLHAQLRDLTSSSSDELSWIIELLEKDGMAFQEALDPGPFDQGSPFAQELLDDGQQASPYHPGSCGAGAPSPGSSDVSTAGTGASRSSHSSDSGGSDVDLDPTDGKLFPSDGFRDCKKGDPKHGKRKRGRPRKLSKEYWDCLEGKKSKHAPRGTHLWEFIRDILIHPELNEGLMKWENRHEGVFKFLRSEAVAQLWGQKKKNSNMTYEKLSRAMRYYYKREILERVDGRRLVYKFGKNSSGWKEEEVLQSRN
# Procedure, shortened: as §1
# CRX = CRX (Homo sapiens, UniProt O43186 1-299); conditions: protein: recombinant; tags: N-terminal GST; dsDNA, one strand shown
# Sequence of CRX (O43186 whole entry): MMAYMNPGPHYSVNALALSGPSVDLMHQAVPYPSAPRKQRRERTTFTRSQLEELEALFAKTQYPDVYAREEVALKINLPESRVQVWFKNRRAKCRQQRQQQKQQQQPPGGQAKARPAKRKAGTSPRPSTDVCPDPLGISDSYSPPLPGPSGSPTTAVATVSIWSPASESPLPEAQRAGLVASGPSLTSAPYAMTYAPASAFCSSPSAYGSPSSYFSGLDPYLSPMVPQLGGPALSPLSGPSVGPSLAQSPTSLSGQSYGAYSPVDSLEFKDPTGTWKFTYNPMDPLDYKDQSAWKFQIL
# Procedure, shortened: as §1
# ETV1 = ETV1 (Homo sapiens, UniProt P50549 1-477); conditions: protein: recombinant; tags: N-terminal GST; dsDNA, one strand shown
# Sequence of ETV1 (P50549 whole entry): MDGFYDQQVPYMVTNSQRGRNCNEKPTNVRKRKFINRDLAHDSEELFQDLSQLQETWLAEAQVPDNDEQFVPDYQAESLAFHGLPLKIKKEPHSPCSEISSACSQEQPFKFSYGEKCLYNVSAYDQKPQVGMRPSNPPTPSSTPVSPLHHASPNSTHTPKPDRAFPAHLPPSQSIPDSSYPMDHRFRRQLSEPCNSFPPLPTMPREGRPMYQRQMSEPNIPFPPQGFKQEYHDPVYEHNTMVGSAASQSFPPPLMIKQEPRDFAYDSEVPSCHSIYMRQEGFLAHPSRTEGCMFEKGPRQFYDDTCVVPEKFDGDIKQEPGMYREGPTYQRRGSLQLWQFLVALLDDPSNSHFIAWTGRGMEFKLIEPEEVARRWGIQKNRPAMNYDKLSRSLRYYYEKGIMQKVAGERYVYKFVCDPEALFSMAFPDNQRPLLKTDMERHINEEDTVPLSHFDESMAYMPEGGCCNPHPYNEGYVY
# Procedure, shortened: as §1
# ERF = molecular target: T6, ERF (Homo sapiens, UniProt P50548 1-548); conditions: protein: recombinant; tags: N-terminal GST; dsDNA, one strand shown
# T6 sequence: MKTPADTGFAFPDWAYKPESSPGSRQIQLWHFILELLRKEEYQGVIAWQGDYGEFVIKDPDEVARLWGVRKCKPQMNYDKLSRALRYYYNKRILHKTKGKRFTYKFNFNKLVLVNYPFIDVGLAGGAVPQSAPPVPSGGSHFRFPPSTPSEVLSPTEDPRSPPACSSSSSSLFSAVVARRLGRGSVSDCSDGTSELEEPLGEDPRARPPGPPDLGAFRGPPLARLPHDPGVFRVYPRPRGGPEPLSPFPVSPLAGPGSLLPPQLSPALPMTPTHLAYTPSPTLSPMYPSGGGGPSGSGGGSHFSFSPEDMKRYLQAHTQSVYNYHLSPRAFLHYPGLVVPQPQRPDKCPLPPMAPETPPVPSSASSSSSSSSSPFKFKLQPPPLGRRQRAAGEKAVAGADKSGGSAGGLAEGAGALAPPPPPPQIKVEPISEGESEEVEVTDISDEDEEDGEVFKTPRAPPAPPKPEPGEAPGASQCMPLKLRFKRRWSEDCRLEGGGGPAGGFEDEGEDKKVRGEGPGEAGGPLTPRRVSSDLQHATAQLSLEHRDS
# Procedure, shortened: as §1
# ETV3L = molecular target: T7, ETV3L (Homo sapiens, UniProt Q6ZN32 1-361); conditions: protein: recombinant; tags: N-terminal GST; dsDNA, one strand shown
# T7 sequence: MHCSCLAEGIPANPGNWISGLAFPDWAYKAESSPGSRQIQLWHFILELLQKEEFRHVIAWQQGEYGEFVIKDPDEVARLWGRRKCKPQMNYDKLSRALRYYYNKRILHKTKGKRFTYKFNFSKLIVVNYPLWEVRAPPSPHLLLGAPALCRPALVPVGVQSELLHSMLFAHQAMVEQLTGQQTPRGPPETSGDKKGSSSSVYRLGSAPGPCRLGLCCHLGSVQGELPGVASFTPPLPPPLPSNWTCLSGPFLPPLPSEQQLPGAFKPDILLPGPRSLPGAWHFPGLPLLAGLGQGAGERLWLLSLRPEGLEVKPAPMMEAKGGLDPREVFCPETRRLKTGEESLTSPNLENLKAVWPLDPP
# Procedure, shortened: as §1
# ETS2 = molecular target: T8, ETS2 (Homo sapiens, UniProt P15036 1-469); conditions: protein: recombinant; tags: N-terminal GST; dsDNA, one strand shown
# T8 sequence: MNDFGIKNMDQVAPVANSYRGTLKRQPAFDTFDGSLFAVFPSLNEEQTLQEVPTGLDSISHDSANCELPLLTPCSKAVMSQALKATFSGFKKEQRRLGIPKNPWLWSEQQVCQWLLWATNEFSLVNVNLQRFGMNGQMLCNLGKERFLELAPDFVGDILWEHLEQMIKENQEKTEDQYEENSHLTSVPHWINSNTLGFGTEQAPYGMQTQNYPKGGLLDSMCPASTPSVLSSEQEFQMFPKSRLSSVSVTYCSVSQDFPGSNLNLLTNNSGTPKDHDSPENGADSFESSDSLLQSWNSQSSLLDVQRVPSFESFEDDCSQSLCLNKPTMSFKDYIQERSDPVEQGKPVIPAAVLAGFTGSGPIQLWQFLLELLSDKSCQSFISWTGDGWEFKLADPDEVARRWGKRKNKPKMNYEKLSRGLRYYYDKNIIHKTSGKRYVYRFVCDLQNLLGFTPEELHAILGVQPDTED
# Procedure, shortened: as §1
# SPDEF = molecular target: T9, SPDEF (Homo sapiens, UniProt O95238 1-335); conditions: protein: recombinant; tags: N-terminal GST; dsDNA, one strand shown
# T9 sequence: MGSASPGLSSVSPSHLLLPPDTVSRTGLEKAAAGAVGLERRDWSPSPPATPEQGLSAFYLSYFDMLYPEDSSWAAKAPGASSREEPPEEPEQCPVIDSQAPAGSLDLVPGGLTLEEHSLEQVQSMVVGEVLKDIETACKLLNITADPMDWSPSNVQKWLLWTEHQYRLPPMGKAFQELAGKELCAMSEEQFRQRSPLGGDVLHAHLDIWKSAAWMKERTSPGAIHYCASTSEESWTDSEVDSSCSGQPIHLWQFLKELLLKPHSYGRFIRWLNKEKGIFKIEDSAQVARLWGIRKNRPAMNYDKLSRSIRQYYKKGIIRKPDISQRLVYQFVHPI
# Procedure, shortened: as §1
# ETV7 = molecular target: T10, ETV7 (Homo sapiens, UniProt Q9Y603 1-341); conditions: protein: recombinant; tags: N-terminal GST; dsDNA, one strand shown
# T10 sequence: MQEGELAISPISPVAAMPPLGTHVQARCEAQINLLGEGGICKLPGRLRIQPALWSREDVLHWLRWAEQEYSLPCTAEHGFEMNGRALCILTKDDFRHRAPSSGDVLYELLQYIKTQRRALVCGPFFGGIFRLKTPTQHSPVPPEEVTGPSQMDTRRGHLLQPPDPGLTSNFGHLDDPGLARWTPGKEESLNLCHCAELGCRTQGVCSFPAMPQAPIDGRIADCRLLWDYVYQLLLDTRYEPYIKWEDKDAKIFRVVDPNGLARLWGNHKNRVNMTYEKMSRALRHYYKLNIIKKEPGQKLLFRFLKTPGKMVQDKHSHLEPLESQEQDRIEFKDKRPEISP
# Procedure, shortened: as §1
# ELF5 = molecular target: T11, ELF5 (Homo sapiens, UniProt Q9UKW6-2 1-255); conditions: protein: recombinant; tags: N-terminal GST; dsDNA, one strand shown
# T11 sequence: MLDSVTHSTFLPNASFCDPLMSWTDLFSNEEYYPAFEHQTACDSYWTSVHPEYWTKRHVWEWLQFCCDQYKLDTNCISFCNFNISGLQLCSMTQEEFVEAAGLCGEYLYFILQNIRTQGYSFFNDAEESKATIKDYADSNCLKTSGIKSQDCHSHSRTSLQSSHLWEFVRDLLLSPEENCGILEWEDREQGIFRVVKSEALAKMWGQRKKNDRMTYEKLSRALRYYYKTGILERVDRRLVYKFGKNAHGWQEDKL
# Procedure, shortened: as §1
# ETV3 = molecular target: T12, ETV3 (Homo sapiens, UniProt P41162-2 1-143); conditions: protein: recombinant; tags: N-terminal GST; dsDNA, one strand shown
# T12 sequence: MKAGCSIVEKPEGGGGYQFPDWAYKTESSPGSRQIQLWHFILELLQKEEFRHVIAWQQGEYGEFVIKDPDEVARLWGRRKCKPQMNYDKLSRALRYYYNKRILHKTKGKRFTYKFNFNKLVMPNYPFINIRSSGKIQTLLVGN
# Procedure, shortened: as §1
# ETV6 = ETV6 (Homo sapiens, UniProt P41212 1-452); conditions: protein: recombinant; tags: N-terminal GST; dsDNA, one strand shown
# Sequence of ETV6 (P41212 whole entry): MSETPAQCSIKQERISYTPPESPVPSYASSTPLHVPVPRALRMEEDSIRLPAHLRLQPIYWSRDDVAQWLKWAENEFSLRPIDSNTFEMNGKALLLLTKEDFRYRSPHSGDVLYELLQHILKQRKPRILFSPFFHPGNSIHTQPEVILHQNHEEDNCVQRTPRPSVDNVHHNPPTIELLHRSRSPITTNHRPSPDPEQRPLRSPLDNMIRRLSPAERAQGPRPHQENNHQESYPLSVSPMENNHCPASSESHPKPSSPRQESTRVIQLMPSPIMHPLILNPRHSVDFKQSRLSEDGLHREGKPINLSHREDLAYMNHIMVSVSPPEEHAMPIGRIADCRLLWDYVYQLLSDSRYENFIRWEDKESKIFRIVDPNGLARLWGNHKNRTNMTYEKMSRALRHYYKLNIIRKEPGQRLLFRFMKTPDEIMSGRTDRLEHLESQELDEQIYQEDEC
# Procedure, shortened: as §1
sequence,measurement,setting,value
CAACTC,binding signal,FEV,"1.23 fold enrichment (6-mer frequency, TF over GST control)"
same,binding signal,ETV5,"1.22 fold enrichment (6-mer frequency, TF over GST control)"
same,binding signal,HSF1,"1.12 fold enrichment (6-mer frequency, TF over GST control)"
same,binding signal,SPIC,"1.33 fold enrichment (6-mer frequency, TF over GST control)"
same,binding signal,ELF4,"1.27 fold enrichment (6-mer frequency, TF over GST control)"
same,binding signal,ELK4,"1.2 fold enrichment (6-mer frequency, TF over GST control)"
same,binding signal,ETV2,"1.3 fold enrichment (6-mer frequency, TF over GST control)"
same,binding signal,ELF3,"1.24 fold enrichment (6-mer frequency, TF over GST control)"
same,binding signal,CRX,"1.01 fold enrichment (6-mer frequency, TF over GST control)"
same,binding signal,ETV1,"1.18 fold enrichment (6-mer frequency, TF over GST control)"
same,binding signal,ERF,"1.26 fold enrichment (6-mer frequency, TF over GST control)"
same,binding signal,ETV3L,"1.22 fold enrichment (6-mer frequency, TF over GST control)"
same,binding signal,ETS2,"1.26 fold enrichment (6-mer frequency, TF over GST control)"
same,binding signal,SPDEF,"1.36 fold enrichment (6-mer frequency, TF over GST control)"
same,binding signal,ETV7,"1.12 fold enrichment (6-mer frequency, TF over GST control)"
same,binding signal,ELF5,"1.16 fold enrichment (6-mer frequency, TF over GST control)"
same,binding signal,ETV3,"1.31 fold enrichment (6-mer frequency, TF over GST control)"
same,binding signal,ETV6,"1.29 fold enrichment (6-mer frequency, TF over GST control)"
